The target in experiment [1] is Cellular tumor antigen p53 (Homo sapiens) (UniProt P04637). Briefly: Primary qHTS for small molecule compounds that upregulate eGFP-tagged delta133p53alpha (in N-terminal) cells. (AID 2060322). Also: nearly all actives have a fitted effect of over 75% in size. Also: potency is read from the fitted curve at half-maximal effect.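 As to activation: cells pre-induced with doxycycline then dosed without doxycycline; series mostly up to about 56 µM; 0% = DMSO vehicle and 100% = reference activator.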 Particulars: NCI-H358 eGFP-delta133p53alpha fluorescence, 24 h; activation: active compounds read high. In outline:
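NCI-H358 cells pre-induced 24 h with 10 ng/ml doxycycline for eGFP-delta133p53alpha, plated dox-free and exposed 24 h at 37C to titrated compounds. Fixed, Hoechst-stained; gated GFP peak intensity by laser scanning cytometry, normalized to DMSO (0%) and 57.5 uM 5-azacytidine (100%).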

The target in experiment [2] is Aldehyde dehydrogenase, mitochondrial (Homo sapiens) (UniProt P05091). Briefly: qHTS for Inhibitors of the Aldehyde Dehydrogenase Family (ALDH2) Primary screen (AID 2061308).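 Also: plate controls were vehicle for no effect and reference inhibitor for full effect; nearly all actives have a fitted effect of over 55% in size.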
The target of experiment [3] is Retinaldehyde dehydrogenase 3 (Homo sapiens) (UniProt P47895). Briefly: qHTS for Inhibitors of the Aldehyde Dehydrogenase Family (ALDH1A3) Primary screen (AID 2061315).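 Also: plate controls were DMSO vehicle for no effect and reference inhibitor for full effect.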
Experiment [4] in a line: BET inhibitor-based combinations targeting novel dependencies in MECOM-rearranged (r) AML: SET-2 cell line (AID 2202231). Also: nearly all actives have a fitted effect of over 35% in size. Also: potency is read from the fitted curve at half-maximal effect.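 As to viability: plate controls were DMSO treated cells for no effect and wells without cells for full effect.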 The following applies: SET-2 AML cells viability, CellTiter-Glo luminescence, 48 h; viability: active compounds read low, concentration not given here. In outline:
(§1)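 Cells were plated at 500 per well and exposed to an 11-point dose series of each drug for 48 hr. Viability was measured by CellTiter-Glo luminescence, normalized to DMSO and empty-well controls, and summarized as AUC and per-cell-line Z-AUC.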
(In general: In ATP-based viability assays light output follows the ATP content of the culture.)

A short description of experiment [5]: BET inhibitor-based combinations targeting novel dependencies in MECOM-rearranged (r) AML: MV-4-11 cell line (AID 2202233). Also: nearly all actives have a fitted effect of over 45% in size. Also: potency is read from the fitted curve at half-maximal effect. The method in brief:
(§2)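 Activity is given as area under the curve and as Z-AUC, mean-centred within each cell line. It comes from 11-point dose curves normalized to DMSO and empty wells. CellTiter-Glo luminescence was read after 48 hr drug exposure of 500 cells/well.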

Experiment [6] can be described thus: BET inhibitor-based combinations targeting novel dependencies in MECOM-rearranged (r) AML: UCSD-AML1 cell line (AID 2202235). Also: nearly all actives have a fitted effect of over 40% in size. Also: potency is read from the fitted curve at half-maximal effect. In outline: as §2
Experiment [7] in a line: BET inhibitor-based combinations targeting novel dependencies in MECOM-rearranged (r) AML: AML-191 cell line (AID 2202236; also: nearly all actives have a fitted effect of over 35% in size; also: potency is read from the fitted curve at half-maximal effect). In outline: as §1
A short description of experiment [8]: BET inhibitor-based combinations targeting novel dependencies in MECOM-rearranged (r) AML: AML-194 cell line (AID 2202237; also: nearly all actives have a fitted effect of over 40% in size; also: potency is read from the fitted curve at half-maximal effect). The method in brief:
as §1

The nature of experiment [9]: BET inhibitor-based combinations targeting novel dependencies in MECOM-rearranged (r) AML: HNT-34 cell line (AID 2202234). Also: nearly all actives have a fitted effect of over 35% in size. Also: potency is read from the fitted curve at half-maximal effect. In outline:
as §2

Each structure is given as a SMILES string. “And” between values parts separate entries of the source, which are not always exact repeats. Identical values can stand only once. Results filed as inconclusive are left out. A number with no mark means an inactive call. The source made the active and inactive calls. Calls follow the shape of the dose curve; as a rule, active = well fitted curve in the direction sought with a large enough effect; inconclusive = small, poorly fitted or top-dose-only effect, or another doubt; inactive = no such curve, though single readings can be large; an effect the other way counts as inactive or inconclusive.

Chain of Cellular tumor antigen p53 (Homo sapiens) (P04637 whole entry, looked up): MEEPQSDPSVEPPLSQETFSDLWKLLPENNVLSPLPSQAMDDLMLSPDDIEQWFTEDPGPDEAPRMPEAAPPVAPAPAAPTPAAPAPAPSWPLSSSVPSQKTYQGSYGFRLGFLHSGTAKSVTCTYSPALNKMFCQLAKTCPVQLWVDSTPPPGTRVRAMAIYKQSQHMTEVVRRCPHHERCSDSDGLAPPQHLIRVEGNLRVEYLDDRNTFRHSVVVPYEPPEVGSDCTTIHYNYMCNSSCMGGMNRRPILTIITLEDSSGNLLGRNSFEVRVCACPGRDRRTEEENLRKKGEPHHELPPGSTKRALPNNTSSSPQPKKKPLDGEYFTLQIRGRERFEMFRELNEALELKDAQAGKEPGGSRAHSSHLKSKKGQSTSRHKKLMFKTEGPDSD

With `CN(C)CC(C)(C)CNc1nn2c(-c3ccccc3)nnc2cc1C1CCC1`, in experiment [1], the activation was -1.72% and 7.14%. Also, the Potency entry in experiment [2], in experiment [3], in [5], in [6], in [7] and in experiment [8] was “inactive” in each case. Also, the viability in experiment [4] was 113%.

For `COc1cccc(OCCCN)c1-c1cc(Nc2cnc(C#N)cn2)n[nH]1`, the Potency in [1] is 26900 nM (active); in [4], 59 nM (active); in experiment [9] it was 59 nM (active); in [6], 9.3 nM (active); in [7], 23.5 nM (active). The Potency result in [2] and in experiment [3] was “inactive” in each case.

For `Cn1cc(-c2c[nH]c3ncnc(N4CCOCC4)c23)cn1`, the activation in experiment [1] was -7.14%. The Potency entry in experiment [2], in [3], in experiment [6] and in [8] was “inactive” each time. In addition, the viability in [4] is 112%. Further, the Potency in experiment [5] was 11800 nM (active); in experiment [7], 20900 nM (active).

In the case of `O=c1[nH]c(-c2ccc(C(F)(F)F)cc2)nc2c1CSCC2`, the activation in experiment [1] was 25.7% and -15.7%. The Potency entry in experiment [2], in [3], in experiment [9], in experiment [6], in experiment [7] and in [8] was “inactive” each time. For the same molecule, the viability in experiment [4] was 95.3%.

Take `Cn1cc(-c2ccc3c(c2)CCN3C(=O)Cc2cccc(C(F)(F)F)c2)c2c(N)ncnc21`: in experiment [1], the activation was -11.6%. The Potency result in [2], in [3] and in experiment [8] was “inactive” throughout. In addition, the viability in [4] was 105%. The Potency in experiment [5] was 9340 nM (active); in experiment [7] it was 18600 nM (active).

On to `Cc1ccc(S(=O)(=O)Cc2nc(-c3ccc(C(=O)NCc4cccnc4)cc3)oc2C)cc1`, for which the activation in experiment [1] was 26.3%. The Potency entry in experiment [2] and in [3] was “inactive” in each case. The figures for the Potency in experiment [4], in [9] and in experiment [7] were 18600 nM (active), 26.3 nM (active) and 23.5 nM (active), respectively.

As for `Cn1cnc2c(F)c(Nc3ccc(Br)cc3F)c(C(=O)NOCCO)cc21`, the activation in experiment [1] is 64.2% and -20.5%. Also, the Potency result in experiment [2] and in [3] was “inactive” throughout. Besides, the viability in [4] is 26.2%. The Potency in [9] was 23.5 nM (active).

On to `CCN(CCO)CCCOc1ccc2c(Nc3cc(CC(=O)Nc4cccc(F)c4)[nH]n3)ncnc2c1`, for which, in [1], the activation is -6.72% and 29.5%. Also, the Potency result in [2] and in experiment [3] was “inactive” each time. The viability in [4] was 100%. For the same molecule, the Potency in [5] is 52.5 nM (active); in [7], 93.4 nM (active).

Regarding `Cn1nccc1Nc1nccc(-c2ccn([C@H](CO)c3ccc(Cl)c(F)c3)c(=O)c2)n1`, the activation in experiment [1] is -22.3%. Moreover, the Potency entry in [2] and in experiment [3] was “inactive” in each case. Also, the viability in experiment [4] was 72.4%. Further, the Potency in experiment [5] and in [6] was 16600 nM (active) throughout.

In the case of `Cc1cc2c(cc1C1(c3ccc(C(=O)O)cn3)CC1)C(C)(C)CCC2(C)C`, the activation in experiment [1] was -11.7% and 0.333%. Further, the Potency entry in [2], in [3], in [6] and in experiment [8] was “inactive” in each case. Moreover, in experiment [4], the viability was 114%. The Potency in experiment [5] was 20.9 nM (active).

With `COc1cc2ncnc(Oc3cccc(NC(=O)Nc4cc(C(C)(C)C(F)(F)F)on4)c3)c2cc1OC`, the Potency is 23900 nM (active) in experiment [1] and 662 nM (active) in experiment [5]. The Potency entry in experiment [2], in [3] and in experiment [8] was “inactive” throughout. Also, in experiment [4], the viability is 104%.

With `c1ccc(-c2oc3ncnc(NC[C@@H]4CCCO4)c3c2-c2ccccc2)cc1`, in experiment [1], the activation was 5.12% and -14.3%. Further, the Potency entry in [2], in experiment [3], in [5], in experiment [7] and in [8] was “inactive” in each case. Moreover, the viability in [4] is 86.5%.

As to `Clc1ccc(Nc2nnc(Cc3ccncc3)c3ccccc23)cc1`, the activation in experiment [1] was -10.3% and 9.21% and -17%. Further, the Potency result in experiment [2], in experiment [3], in experiment [9], in experiment [7] and in experiment [8] was “inactive” in each case. Also, in [4], the viability is 91.3%.

On to `Cc1c(NC(=O)c2cc(C(N)=O)nc3cc(F)ccc23)c(C(F)(F)F)nn1Cc1ccc(C#N)cc1`, for which the activation in experiment [1] was 14.3%. Further, the Potency result in experiment [2], in [3] and in [6] was “inactive” throughout. In addition, the viability in experiment [4] was 101%.

Take `COc1cc2c(Oc3ccc(NC(=O)C4(C(=O)Nc5ccc(F)cc5)CC4)cc3F)ccnc2cc1OCCCN1CCOCC1`: the Potency in [1] was 7570 nM (active); in experiment [4], 23500 nM (active); in experiment [5], 7.4 nM (active); in experiment [6], 833 nM (active); in experiment [7], 662 nM (active); in [8] it was 590 nM (active). For the same molecule, the Potency entry in experiment [2] and in [3] was “inactive” in each case.

For `CN(C)c1ccc(C2Nc3ccc4ccccc4c3C3=C2C(=O)CC(C)(C)C3)cc1Br` (stereo unspecified), the activation in experiment [1] is 5.76% and 26.3%. Further, the Potency result in [2], in experiment [3], in experiment [6] and in experiment [7] was “inactive” in each case. Also, the viability in [4] is 107%.

For `CCc1cc2c(cc1N1CCC(N3CCOCC3)CC1)C(C)(C)c1[nH]c3cc(C#N)ccc3c1C2=O`, in [1], the activation was 46.2%. The Potency entry in [2], in experiment [3] and in [6] was “inactive” in each case. Besides, the viability in experiment [4] is 88.5%.

Regarding `O=C(NOCC(O)CO)c1ccc(F)c(F)c1Nc1ccc(I)cc1F` (stereo unspecified), the activation in experiment [1] was 0.955%. Besides, the Potency result in experiment [2] and in experiment [3] was “inactive” throughout. For the same molecule, in experiment [4], the viability was 80.7%. The Potency in [9] was 209 nM (active).

`Cc1cccc(Oc2cnc(=O)[nH]c2)c1`: the activation in experiment [1] is -25%. The Potency entry in experiment [2], in [3], in [9], in experiment [6] and in experiment [8] was “inactive” in each case. The viability in experiment [4] was 115%.

As for `C[C@@H]1CN(Cc2ccc(F)cc2)[C@@H](C)CN1C(=O)c1cc2c(C(=O)C(=O)N(C)C)cn(C)c2cc1Cl`, the activation in experiment [1] was 10.3% and -3.57%. Also, the Potency result in experiment [2], in experiment [3], in [9], in experiment [6] and in [8] was “inactive” throughout. In addition, in experiment [4], the viability is 94.6%.

As usually defined, the viability is a read-out of living cells in per cent, often relative to untreated cells.

For the origin of these results see PubChem BioAssay (NCATS).
